A340 absorber – absorbance at 340 nm; fold change at 10 µM; compound absorbance at 340 nm, fold over control; AID 708; 65,000 tested, under 10 active;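 active = at 10 µM dose, initial 340 nm absorbance at least 2 fold that of control wells; inactive = change under 2 fold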;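 note: initial absorbance extrapolated from kinetic A340 decline of NADH oxidation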
NADH coupling – blocks coupling enzymes of NAD/NADH assays; IC50, µM (top dose mostly 10 µM), without a hit: top-dose inhibition; AID 774; coupled PK/LDH NADH assays, four targets; 0.02% of 65,000 active;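 active = single-dose screening hits from any of four coupled enzyme assays that gave an IC50 when retested across doses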;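 note: the DPM-DC format reads NADH fluorescence rather than 340 nm absorbance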
DPM-DC inhibit – S. pneumoniae DPM-DC inhibition; purified DPM-DC, PK/LDH coupled NADH fluorescence; calls only at 10 µM; 0.49% of 65,000 active; AID 556;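 active = the 320 compounds with the highest percent inhibition in the single-dose primary screen, excluding strongly autofluorescent ones, cut at about 32% in these data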;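 note: kinetic rate of NADH fluorescence loss reporting ADP formed by the decarboxylase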
Autofluor 339 – intrinsic fluorescence of library compounds, ex339/em460 – biochemical, MLSMR library, data from DPM-DC assay, artefact control, profiling panel | compound autofluorescence, ex339/em460 nm, NADH buffer; active compounds read high; 1 = no-compound wells, NADH background | fluorescence fold increase at 10 µM | 5.5% of 65,000 active | AID 709;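 active = at 10 µM, mean starting fluorescence two-fold or more over control wells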;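 note: signal is the first read of a kinetic run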
Spn PMK inh – inhibitors of Streptococcus pneumoniae phosphomevalonate kinase; 0.49% of 65,000 active; inhibition, % at 10 µM; purified PMK, PK/LDH-coupled NADH absorbance 340 nm;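 active = top-ranked compounds by inhibition in the single 10 µM screen, taking a fixed number of the strongest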;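 note: 0% = full reaction with DMSO carrier and 100% = background rate without enzyme reaction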
MK inhibit – inhibitors of Streptococcus pneumoniae mevalonate kinase | purified MK, PK/LDH-coupled NADH absorbance 340 nm | inhibition, % at 10 µM | 0.48% of 65,000 active;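 active = ranked among the strongest by inhibition in the single 10 µM screen, a fixed top-ranked set picked for dose follow-up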
An asterisk follows results filed as active; i = inactive; x = no result given; + = active, no number. Compounds with a hit are over-represented: about 6.8% of the library has one in this group of screens.

SMILES	A340 absorber	NADH coupling	DPM-DC inhibit	Autofluor 339	Spn PMK inh	MK inhibit
CSc1nc2ccc3nc(NC(=O)c4cccs4)sc3c2s1	1.1	10%	x	4.5*	13	7
Cc1cc(N2CCN(C(=O)c3ccco3)CC2)n2ncnc2n1	1	20%	i	1.1	18	42*
CCOC(=O)c1[nH]c2ccc(OCC)cc2c1NC(=O)CN1CCC2(CC1)OCCO2	1.1	7%	x	3.9*	10	3
Cn1c(C(=O)O)c(CC(=O)NCc2cccnc2)c2ccccc21	0.99	6%	i	1.1	12	7
O=C(Cn1cnnn1)OCC(=O)c1ccc(Cl)s1	1	9%	i	2.3*	14	0
CCN(CC)c1ccc2cc(-c3nc4ccccc4[nH]3)c(=O)oc2c1	0.8	8%	i	1.1	i	37
COc1ccc(CN(Cc2cc3cc4c(cc3[nH]c2=O)OCO4)C(=O)NC2CCCCC2)cc1	1	7%	i	2.5*	0	12
O=C1NC(c2ccccc2)C(C(=O)c2cccs2)=C1O (centres undefined)	1.1	7%	i	1	8	10
CCOc1ccc2nc(SCc3ccc(C(=O)OC)o3)[nH]c2c1	1	1%	i	1	0	0
COc1ccc(NS(=O)(=O)c2ccc3c(c2)Cc2ccccc2-3)cn1	1	0%	i	1.1	0	1
O=c1c2ccccc2oc2nc(-c3ccco3)n(Cc3ccccc3)c(=O)c12	1.2	12%	i	1.1	17	12
Cc1ccsc1C1NC(=O)c2ccccc2N1 (centres undefined)	1.1	1%	x	1.9	0	1
O=C(Cc1ccc(Cl)cc1)Nc1ccc(-c2nnc(-c3ccco3)o2)cc1	1.2	12%	i	1.5	0	12
CCC(=O)N1CCc2cc(S(=O)(=O)CCC(=O)NCCC3=CCCCC3)ccc21	0.99	9%	i	1.1	12	14
Nc1nc2nccc(-c3ccc(Cl)cc3)n2n1	1.1	12%	x	3.8*	17	7
Cc1ccc2cc3cc(C(=O)NCc4ccco4)oc3nc2c1	1.2	8%	x	4.6*	11	5
CCOC(=O)CCc1c(C)c2ccc(OCC(=O)OC(C)C)cc2oc1=O	1	5%	x	3.7*	6	4
CCOC(=O)c1c(-c2cccs2)csc1NC(=O)c1ccncc1	1	6%	x	2.2*	5	6
CSCCC(NC(C)=O)C(=O)Oc1ccc2c3c(c(=O)oc2c1)CCCC3 (centres undefined)	1.1	0%	x	2.1*	0	0
O=c1nc2c(-c3ccccc3F)n[nH]n2c2ccccc12	1	1%	x	5.1*	0	2
CCOc1ccc(-c2nc(C#N)c(NC3CC3)o2)cc1	1	15%	x	3.8*	17	13
CCCCN(C(=O)NC(=O)Nc1ccccc1OC)S(C)(=O)=O	0.99	4%	i	1.1	6	5
COc1ccc(C(=O)Nc2ccc(S(=O)(=O)N3CCCCC3)cc2)cc1OC	1.1	0%	i	1.1	0	0
Nc1ccc(-c2nc3c(Cl)cc(N)cc3[nH]2)cc1	1.3	15%	x	4.9*	18	11
COc1ccc2nc(/N=C(\N)NC(=O)C(C)(C)C)nc(C)c2c1	1	7%	i	2	6	2
SMILES	A340 absorber	NADH coupling	DPM-DC inhibit	Autofluor 339	Spn PMK inh	MK inhibit
COc1ccc(C)cc1-n1nnnc1SCc1cc(=O)n2cc(C)ccc2n1	1.1	11%	i	2.1*	12	0
COc1cc(OC)cc(-n2nc(C(=O)NCCCN3CCOCC3)c3ccccc3c2=O)c1	1	0%	i	1.2	0	0
CN(C)CC(C)(C)CNC(=O)C1CCN(Cc2ccccc2O)CC1	1	7%	i	1.1	14	7
COc1ccc(Cn2nnnc2C(c2ccccn2)N2CCN(c3cc(Cl)ccc3C)CC2)cc1 (centres undefined)	1	3%	i	1	28*	4
O=S(=O)(c1ccccc1)c1nc(-c2ccco2)oc1N1CCOCC1	1	4%	i	1.1	3	9
O=C(CNS(=O)(=O)c1ccccc1)NCc1ccccn1	0.99	3%	i	1	0	0

High-throughput results: PubChem, SRMLSC
